Measured values taken from PubChem BioAssay AID485314 (National Center for Advancing Translational Sciences (NCATS), 2010).
About 4,500 (1.3%) of roughly 340,000 compounds were called active. Inconclusive results (about 5%) are left out. Calls follow the shape of the dose curve; as a rule, active = well fitted inhibition curve with a large enough effect; inconclusive = small, poorly fitted or top-dose-only effect, or another doubt; inactive = no such curve, though single readings can be large or run the other way. The list comes from a sample in which actives are over-represented; it also holds similar structures and randomly drawn compounds.

Biological target: DNA polymerase beta (Homo sapiens) (UniProt P06746)
Test: qHTS Assay for Inhibitors of DNA Polymerase Beta
Conditions: Pol beta primer extension/strand displacement, fluorescence kinetic; series mostly up to 114 µM; activity change, negative = inhibition: at the top concentration
In short: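 10 nM enzyme + cpd, 15 min RT; start with substrate 50 nM final; read 0 min and after 10 min RT. Corrected, normalized data; 4-parameter Hill curve fit.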
% is scaled to controls: 0 for no effect and ±100 for the full control effect; potency is read from the fitted curve at half-maximal effect.

Activity change, negative = inhibition, inactive:
Cc1ccc(Nc2c(-c3ccc(N(C)C)cc3)nc3nc[nH]n23)cc1 5.92%, COc1cc(/C=C2/C(=O)NN(c3cccc(Cl)c3)C2=O)cc(Br)c1O -5.39%, Cc1ccccc1C(=O)Nc1nnc(S(=O)(=O)N(C)c2ccc(Cl)cc2)s1 7.24%, COc1ccc(CNC(=O)CSCc2nc(-c3ccccc3F)oc2C)cc1 0.319%, CCN(CCCNC(=O)c1cc(Nc2ccc(OC)cc2)nc2ccccc12)c1cccc(C)c1 30.8%, COc1ccc(N(Cc2cc3ccc(C)cc3[nH]c2=O)S(=O)(=O)c2ccccc2)cc1 6.72%, CCCCN(CCCNC(=O)c1cc(Nc2ccccc2OC)nc2ccccc12)c1ccccc1 29.1%, O=c1cc(C(F)(F)F)[nH]c(=O)n1C1CCCCC1 5.99%, Brc1ccc2c(c1)NC(c1cccnc1)=NC(c1ccccc1)=N2 19.1%, Cc1cc(C)c(OCC(=O)N/N=C/c2ccco2)c(C)c1 3.54%, Cc1ccccc1NC(=O)Cn1cc(C(=O)c2cccs2)c2ccccc21 -21.9%, COc1ccc(S(=O)(=O)NCc2cccn2Cc2cccc(C)c2)cc1Cl -0.864%, Cc1cc(C)c(/C=C/c2onc(C)c2S(=O)(=O)N2CCC(C(=O)Nc3ccc(Cl)cc3C)CC2)c(C)c1 0.277%, Cc1nnc(C)n1-c1ccc(C(=O)Nc2cccc(Br)c2)cc1 1.29%, COc1ccccc1CN1CCC(CNC(=O)c2cnn(-c3cccc(Cl)c3)c2C2CCN(C(=O)OC(C)(C)C)CC2)CC1 -17.3%, O=C(N/N=C/c1ccccn1)c1cccc(NC(=O)c2ccc(Cl)cc2)c1 32.1%, Cc1sc(C2C(C#N)=C(N)N(c3cccc(Cl)c3)C3=C2C(=O)CCC3)cc1CN1CCOCC1 (stereo not given) 16.6%, Cc1c(C(=O)N/N=C/c2ccccc2)[nH]c2c([N+](=O)[O-])cccc12 -0.401%, CCCN(CCC)C(=O)C1CCCN(c2ncnc3c2nc2n3CCCCC2)C1 (stereo not given) 14.9%, Cc1cccc(C(=O)N2c3nc(-c4ccco4)nn3C3(CCCCC3)[C@@H]3CCCC[C@@H]32)c1 13.2%, CCSc1nnc(NC(=O)c2cc(=O)c3cc(C)c(C)cc3o2)s1 -16.3%, CCOC(=O)c1c(NC(=O)c2ccc(S(=O)(=O)N(CC)CC)cc2)sc2c1CCCCC2 -0.222%, Cc1cccc(N2CCN(S(=O)(=O)c3ccc4[nH]c5c(c4c3)CCCCC5)CC2)c1C 5.75%, Cc1c(Cl)cccc1NC(=O)c1noc2c1CCCC2 2.6%, O=C(NCCN1C(=O)S/C(=C\c2cccnc2)C1=O)c1cccc(OC(F)F)c1 21.8%, CCOC(=O)C(Cc1ccc(N)cc1)N1C(=O)c2ccccc2C1=O (stereo not given) -23.2%, Cc1ccc(CCNC(=O)c2ccc(CNS(=O)(=O)c3ccc(C)cc3)cc2)cc1 30%, Cc1ccc(NC(=O)CSc2nc3c([nH]c4ccccc43)c(=O)n2-c2ccccc2)cc1Cl 3.88%, COc1cc(OC)c(C2C=C(C(=O)O)Nc3ncnn32)cc1OC (stereo not given) 31.7%, CCOC(=O)c1ccc(NC(=O)c2c(NCc3cccs3)sc3c2CCCC3)cc1 1.84%, N#Cc1c(-c2ccc(F)cc2)nc(-c2ccccc2)[nH]c1=O 1.71%, Cc1cccc(NC(c2cccc(F)c2)c2ccc3ccc(C)nc3c2O)n1 (stereo not given) -16.3%, CSc1cccc(NC(=O)CN2C(=O)CCc3cc(S(=O)(=O)N4CCCCC4)ccc32)c1 -10.7%, CCOC(=O)c1ccc(N2C(=O)c3n[nH]c(C)c3C2c2ccc(O)c(OC)c2)cc1 (stereo not given) 6.08%, CCc1ccc(NC(=O)COC(=O)c2cccs2)cc1 0.301%, COc1ccc(-c2c3c(=O)n(C)c(=O)n(C)c3c3c(C)nc4ccccc4n23)cc1 -27.7%, CC1CCCN(c2csc3ccc(F)cc3c2=O)C1 (stereo not given) 13.1%, CCOC(=O)CCc1c(C)c2ccc(OCc3nn[nH]n3)c(C)c2oc1=O 13.4%, Cc1ccc(CN2CCc3nc(N4CCN(C)CC4)ncc3C2)cc1 32%, COCCCNc1nc2c(-c3cccc(C(F)(F)F)c3)nnn2c2ccccc12 -25.9%, CCOC(=O)c1cc(-c2ccccc2)n(CCC(=O)Nc2ccccc2CC)c1C 0.554%, COc1ccc(-c2cccc(NS(=O)(=O)c3cc(C)c(OC)c(C)c3C)c2)nn1 10.4%, CCN(CCCNC(=O)c1cc2c(=O)n(CC)c3ccccc3c2s1)Cc1ccccc1 33.1%, COc1ccc(C(=O)COC(=O)CCCC(=O)Nc2cc(C(F)(F)F)ccc2Cl)cc1 -2.85%, Cc1nn(Cc2ccccc2)c(C)c1C(=O)NCCN1C(=O)S/C(=C\c2ccc(F)cc2)C1=O 5.67%, NS(=O)(=O)c1ccc(NC(=S)Nc2ccc(Br)c(Cl)c2)cc1 -1.82%, CC(C)Oc1ccc(/C=C(\NC(=O)/C=C/c2ccco2)C(=O)NCCc2nc3ccccc3[nH]2)cc1 -0.381%, Cc1cc(=O)n2[nH]c(-c3cccc(Cl)c3)cc2n1 -0.142%, COc1ccc(-c2cc(C(=O)NCc3cc(OC)c(OC)c(OC)c3)[nH]n2)cc1 26.1%, COc1cc(OC)cc(C(=O)OCC(=O)Nc2ccc(F)cc2F)c1 -0.999%, CCOC(=O)c1ccc(NC(=O)Cn2c(=O)cc(C)c3c(C)nn(-c4cccc(F)c4)c32)cc1 9.23%, Cc1cccc(C(=O)c2cccc(C)c2)c1 10.4%

Potency, active:
Cc1nc2c(c(=O)n1Cc1ccco1)c1nc3ccccc3nc1n2Cc1ccccc1 20 µM, CCOC(=O)c1cc(Sc2ccccc2N)cc(C(=O)OCC)n1 25.1 µM, Cn1c(NN)nc2sc3c(c2c1=O)CCC3 89.1 µM, COc1ccc(OC)c(NC(=O)Cc2cccs2)c1 50.1 µM, CCCN1CCN(C(=O)Cn2ncc3ccccc32)CC1 12.6 µM, Cc1coc2c(O)cc3c(c12)OC1(N2CCCCC2)C(=O)NCCCC31 (stereo not given) 50.1 µM, O=c1cc2nc(-c3ccccc3)nc(SCCOc3ccc(Cl)cc3)n2[nH]1 20 µM, Cc1csc(SCC(=O)Nc2sccc2C#N)n1 20 µM, Cc1ccc(Nc2cc(=O)n(C3CCCCC3)c(=O)[nH]2)cc1C 56.2 µM, O=c1[nH]c2ccccc2n2c(-c3ccccc3)nnc12 39.8 µM, COc1ccccc1C(=O)N/C(=C/c1ccco1)C(=O)Nc1ccc(C(=O)O)cc1 50.1 µM, Cc1ccc(/C=C/C(=O)Nc2ccc([N+](=O)[O-])c(NC(=O)/C=C/c3ccc(C)o3)c2)o1 11.2 µM, COc1ccc(-c2noc(-c3ccc(N4CCN(c5ccccc5)CC4)c([N+](=O)[O-])c3)n2)cc1OC 89.1 µM
